We go through seven compounds from PubChem BioAssay (Tox21).

Assay [1] can be described thus: Nuclear factor erythroid 2-related factor 2/antioxidant responsive element (Nrf2/ARE) small molecule agonists: qHTS cell viability counter screen in human keratinocytes (AID 1919968; active = well fitted curve in the direction sought with a large enough effect in the repeat runs; an effect the other way counts as inactive or inconclusive; note: nearly all actives have a fitted effect of over 55% in size). The procedure, abridged:
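Seed 1,500 KeratinoSens cells per well, then incubate 5 h at 37 C/5% CO2. Add compounds in DMSO and incubate 23 h. Add CellTiter-Fluor, wait 1 h and read fluorescence.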
Background: Quantitative high-throughput screening tests each substance at several concentrations.

Assay [2] is described as follows: Nuclear factor erythroid 2-related factor 2/antioxidant responsive element (Nrf2/ARE) small molecule agonists: luciferase reporter gene qHTS assay in human keratinocytes (AID 1919969). Note: nearly all actives have a fitted effect of over 35% in size. Note: potency is the fitted concentration of half-maximal effect. A general note: In a reporter assay the amount or activity of a reporter protein is the signal.
Assay [3] deals with Gonadotropin-releasing hormone receptor (Homo sapiens) (UniProt P30968). Description: Human gonadotropin-releasing hormone receptor (GnRHR) small molecule agonists, calcium flux assay in GnRHR-HEK293 cells (AID 1920063). Note: nearly all actives have a fitted effect of over 35% in size. The essentials:
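Cells: HEK293 stably expressing human GnRHR. Steps: overnight (18 h) culture, 1 h calcium dye loading at 37 C, compound addition, kinetic fluorescence read at 480/540 nm. Each compound tested at 15 concentrations in triplicate.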
For orientation: Calcium assays in cells follow changes in intracellular calcium, usually with a dye or a luminescent sensor.

In assay [4] the target is KiSS-1 receptor (Homo sapiens) (UniProt Q969F8). In words: Human kisspeptin (KISS1R) small molecule agonists, calcium flux assay in KISS1R-HEK293 cells (AID 1920064; active = well fitted curve in the direction sought with a large enough effect in the repeat runs; an effect the other way counts as inactive or inconclusive). The essentials: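 Cells plated and incubated 18 h; dye added, 1 h at 37 C; compounds in DMSO pinned in; signal read at 480/540 nm every second for 3 min. Each compound tested at 15 concentrations in triplicate.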

Assay [5] is described as follows: p53 small molecule agonists, cell-based qHTS assay with human liver microsomes (AID 1963577). The essentials: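 In this qHTS, p53 response-element beta-lactamase cells receive test compound together with a microsome/NADPH activating system (0.5 mg/mL final each) and are incubated 16 h at 37 C before LiveBLAzer fluorescence detection.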
Assay [6] can be described thus: p53 small molecule agonists, cell-based qHTS assay with rat liver microsomes (AID 1963578). The procedure, abridged: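 Agonist mode in p53RE-bla reporter cells, with compounds co-incubated 16 h at 37 C alongside 0.5 mg/mL rat liver microsomes and 0.5 mg/mL NADPH (final), followed by a 2 h LiveBLAzer detection step.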
A short description of assay [7]: p53 small molecule agonists, cell-based qHTS assay with rat liver microsomes: qHTS cell viability counter screen (AID 1963580). Note: nearly all actives have a fitted effect of over 45% in size. The procedure, abridged: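 In HCT-116 cells carrying a p53 response element-bla reporter, compounds were metabolically activated in situ by rat liver microsomes with NADPH over 16 h. Cell ATP content then served as the cytotoxicity measure.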

Assay [8] in a line: p53 small molecule agonists, cell-based qHTS assay: qHTS cell viability counter screen (AID 1963581). Note: nearly all actives have a fitted effect of over 45% in size. The procedure, abridged: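 Cells: HCT-116 with p53 response element-driven beta-lactamase. Treatment: 16 h, 37 C, compounds in DMSO. Read: CellTiter-Glo luminescence after 30 min RT.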
Assay [9] is described as follows: cAMP Responsive Elements (CRE) small molecule agonists, cell-based qHTS assay (AID 1963590). The essentials: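 Agonist mode qHTS in CRE-bla HEK 293T cells: compounds dosed from DMSO for 3 h at 37 C/5% CO2, followed by LiveBLAzer B/G FRET substrate for 2 h at room temperature.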
Assay [10] deals with Beta-2 adrenergic receptor (Homo sapiens) (UniProt P07550). Description: Adrenergic beta2 receptor (ADRB2) small molecule antagonists, cell-based qHTS assay (AID 1963592). Note: series mostly up to about 92 µM; nearly all actives have a fitted effect of over 50% in size. The procedure, abridged: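 Cells (CHO, stable ADRB2 overexpression) incubated 18-20hr at 37C; compounds added from DMSO; agonist mix (1nM isoproterenol, 100uM IBMX, 25uM Ro-20-1724) added; 0.5hr RT; d2-cAMP and anti-cAMP-cryptate added; 1hr RT; 665/615 nm read.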

For assay [11] the target is unchanged. Description: Adrenergic beta2 receptor (ADRB2) small molecule agonists, cell-based qHTS assay (AID 1963593).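 Note: CHO cells stably overexpressing human ADRB2.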 The essentials:
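CHO cells stably over-expressing ADRB2 were plated overnight at 37C, then dosed with compounds plus a stimulation mix containing 100uM IBMX and 25uM Ro-20-1724 for 0.5hr at room temperature. cAMP was measured by HTRF competition, 1hr.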

Assay [12] concerns the target D(2) dopamine receptor (Homo sapiens) (UniProt P14416). Description: Dopamine D2 receptor (DRD2) small molecule agonists, cell-based qHTS assay (AID 1963594). Note: nearly all actives have a fitted effect of over 35% in size. The essentials: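 HEK293 cells stably expressing DRD2 were cultured 24 h at 37 C, then given Ro20-1724 (0.1 mM final) and compounds for 10 min at room temperature. NKH477 (200nM) was then added for 30 min. cAMP was read by HTRF.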

The target is the same in assay [13]. Description: Dopamine D2 receptor (DRD2) small molecule antagonists, cell-based qHTS assay (AID 1963595; active = well fitted inhibition curve with a large enough effect in the signal ratio in the repeat runs, with a control signal flat; the % refers to the signal ratio). The essentials: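 Antagonism was scored as restored cAMP in HEK293-DRD2 cells. These cells were stimulated with 200 nM NKH477 and 12 nM quinpirole for 30 min at room temperature, in the presence of 0.1 mM Ro20-1724.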
Assay [14] can be described thus: G protein-coupled receptor (GPCR) small molecule agonists, calcium flux assay: HEK293 wild type cell line counter screen (AID 1920065). The procedure, abridged: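 Counter-screen of the Tox21 10K library for non-specific calcium release: dye-loaded cells received compounds in DMSO and were monitored by kinetic fluorescence (480/540 nm, 3 min). Fifteen concentrations, run in triplicate.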

The nature of assay [15]: p53 small molecule agonists, cell-based qHTS assay with human liver microsomes: qHTS cell viability counter screen (AID 1963579). Note: nearly all actives have a fitted effect of over 45% in size. The essentials: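 Metabolically activated exposure: compounds, human liver microsomes and NADPH (0.5 mg/mL final apiece) were added to p53RE-bla cells seeded 5 h earlier, left 16 h at 37 C, and then assessed for viability by CellTiter-Glo luminescence.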

Assay [16] deals with 5-hydroxytryptamine receptor 2A (Homo sapiens) (UniProt P28223). Description: 5-hydroxytryptamine receptor 2A (HTR2A) small molecule antagonists, cell-based qHTS assay (AID 1963586). Note: nearly all actives have a fitted effect of over 45% in size. The essentials: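 Antagonist-mode intracellular calcium assay: DOI (4 nM) added after 5 min compound pre-incubation at room temperature to dye-loaded HTR2A-CHO cells. Fluorescence followed for 3 min, sampled every second.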

The target is the same in assay [17]. Description: 5-hydroxytryptamine receptor 2A (HTR2A) small molecule agonists, cell-based qHTS assay (AID 1963587). Note: nearly all actives have a fitted effect of over 30% in size. The essentials:
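HTR2A-CHO cells, plated 18 h at 37 C/5% CO2, dye-loaded 1 h at 37 C; compounds in DMSO added by pin tool (agonist mode). Intracellular calcium flux read as kinetic fluorescence on FDSS over 2 min at 1 s intervals.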

The target in assay [18] is Muscarinic acetylcholine receptor M1 (Homo sapiens) (UniProt P11229). Description: Cholinergic receptor muscarinic 1 (CHRM1) small molecule antagonists, cell-based qHTS assay (AID 1963588). Note: nearly all actives have a fitted effect of over 40% in size. The essentials: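 CHRM1-CHO calcium-flux assay, antagonist mode. Cells were seeded 18 h, dye-loaded 1 h at 37 C and given compound for 5 min at RT, then acetylcholine was added at 50nM. FDSS fluorescence was read 3 min; 15 concentrations, three runs.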

Assay [19] shares this target. In words: Cholinergic receptor muscarinic 1 (CHRM1) small molecule agonists, cell-based qHTS assay (AID 1963589). Note: nearly all actives have a fitted effect of over 35% in size. The essentials:
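Agonist-mode qHTS in CHO cells stably carrying human muscarinic M1. Intracellular calcium is tracked by fluorescence every second after compound transfer; each compound runs at 15 concentrations in three independent runs.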

The nature of assay [20]: cAMP Responsive Elements (CRE) small molecule antagonists, cell-based qHTS assay (AID 1963591; active = well fitted inhibition curve with a large enough effect in the signal ratio in the repeat runs, not every such curve was filed as active; the % refers to the signal ratio). The procedure, abridged:
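Antagonist mode: test compounds are co-incubated with the adenylyl cyclase activator NKH477 (0.25 uM final) on CRE-bla HEK293T cells for 3 h at 37 °C, followed by LiveBLAzer substrate loading.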

Records with an inconclusive call do not appear. Active and inactive are the calls of the source. Unless noted, calls come from the whole dose curve.

Beta-2 adrenergic receptor (Homo sapiens), sequence (P07550 whole entry, looked up): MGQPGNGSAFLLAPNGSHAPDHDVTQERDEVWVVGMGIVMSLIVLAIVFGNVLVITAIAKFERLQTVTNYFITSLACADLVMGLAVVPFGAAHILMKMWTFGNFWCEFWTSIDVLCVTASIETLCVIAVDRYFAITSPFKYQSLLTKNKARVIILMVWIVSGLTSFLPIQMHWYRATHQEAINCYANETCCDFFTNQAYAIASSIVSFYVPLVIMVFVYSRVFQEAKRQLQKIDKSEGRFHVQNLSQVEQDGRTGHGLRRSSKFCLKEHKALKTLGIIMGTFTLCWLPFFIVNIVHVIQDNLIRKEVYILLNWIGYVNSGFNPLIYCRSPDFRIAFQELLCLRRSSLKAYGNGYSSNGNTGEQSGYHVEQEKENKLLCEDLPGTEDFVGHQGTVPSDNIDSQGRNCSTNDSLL
Gonadotropin-releasing hormone receptor (Homo sapiens), sequence (P30968 whole entry, looked up): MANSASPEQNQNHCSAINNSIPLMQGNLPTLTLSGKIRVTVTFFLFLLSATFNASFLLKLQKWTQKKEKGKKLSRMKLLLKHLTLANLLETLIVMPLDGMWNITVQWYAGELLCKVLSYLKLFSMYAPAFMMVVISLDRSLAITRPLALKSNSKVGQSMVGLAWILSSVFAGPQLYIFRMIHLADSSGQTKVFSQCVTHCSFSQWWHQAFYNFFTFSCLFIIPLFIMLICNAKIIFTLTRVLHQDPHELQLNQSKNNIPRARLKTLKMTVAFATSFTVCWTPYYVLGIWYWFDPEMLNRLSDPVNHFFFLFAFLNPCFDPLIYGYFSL
Muscarinic acetylcholine receptor M1 (Homo sapiens), sequence (P11229 whole entry, looked up): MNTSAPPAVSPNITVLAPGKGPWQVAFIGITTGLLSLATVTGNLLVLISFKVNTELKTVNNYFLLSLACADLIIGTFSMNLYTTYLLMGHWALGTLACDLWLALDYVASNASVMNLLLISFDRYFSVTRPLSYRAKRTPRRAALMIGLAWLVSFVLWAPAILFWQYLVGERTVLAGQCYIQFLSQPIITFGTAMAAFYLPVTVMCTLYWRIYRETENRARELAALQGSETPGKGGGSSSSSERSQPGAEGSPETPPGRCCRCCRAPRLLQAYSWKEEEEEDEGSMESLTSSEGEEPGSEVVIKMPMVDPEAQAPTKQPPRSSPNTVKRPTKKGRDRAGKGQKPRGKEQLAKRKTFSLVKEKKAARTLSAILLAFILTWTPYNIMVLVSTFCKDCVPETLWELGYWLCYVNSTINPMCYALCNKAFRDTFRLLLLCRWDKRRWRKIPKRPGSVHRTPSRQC
KiSS-1 receptor (Homo sapiens), sequence (Q969F8 whole entry, looked up): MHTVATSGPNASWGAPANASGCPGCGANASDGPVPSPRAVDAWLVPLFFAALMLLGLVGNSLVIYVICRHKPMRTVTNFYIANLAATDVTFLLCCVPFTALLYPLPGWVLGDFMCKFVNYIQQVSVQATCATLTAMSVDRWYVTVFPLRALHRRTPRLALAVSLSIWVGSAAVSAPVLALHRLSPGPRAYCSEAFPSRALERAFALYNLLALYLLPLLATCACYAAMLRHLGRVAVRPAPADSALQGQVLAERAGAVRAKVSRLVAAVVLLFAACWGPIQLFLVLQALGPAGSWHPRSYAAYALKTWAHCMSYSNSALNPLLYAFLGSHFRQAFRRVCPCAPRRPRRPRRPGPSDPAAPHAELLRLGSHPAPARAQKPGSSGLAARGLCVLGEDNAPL
D(2) dopamine receptor (Homo sapiens), sequence (P14416 whole entry, looked up): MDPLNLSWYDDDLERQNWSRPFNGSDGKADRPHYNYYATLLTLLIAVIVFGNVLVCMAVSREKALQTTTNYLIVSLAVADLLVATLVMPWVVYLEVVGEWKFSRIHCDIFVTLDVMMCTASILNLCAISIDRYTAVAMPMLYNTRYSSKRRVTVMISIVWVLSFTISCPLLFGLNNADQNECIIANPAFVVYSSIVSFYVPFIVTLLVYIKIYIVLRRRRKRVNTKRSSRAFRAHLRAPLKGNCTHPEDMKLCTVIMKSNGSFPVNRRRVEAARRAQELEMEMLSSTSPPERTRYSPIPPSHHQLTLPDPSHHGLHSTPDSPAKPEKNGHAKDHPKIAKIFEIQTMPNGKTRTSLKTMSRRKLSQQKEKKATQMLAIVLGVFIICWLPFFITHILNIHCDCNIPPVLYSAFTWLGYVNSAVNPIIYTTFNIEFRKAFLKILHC
5-hydroxytryptamine receptor 2A (Homo sapiens), sequence (P28223 whole entry, looked up): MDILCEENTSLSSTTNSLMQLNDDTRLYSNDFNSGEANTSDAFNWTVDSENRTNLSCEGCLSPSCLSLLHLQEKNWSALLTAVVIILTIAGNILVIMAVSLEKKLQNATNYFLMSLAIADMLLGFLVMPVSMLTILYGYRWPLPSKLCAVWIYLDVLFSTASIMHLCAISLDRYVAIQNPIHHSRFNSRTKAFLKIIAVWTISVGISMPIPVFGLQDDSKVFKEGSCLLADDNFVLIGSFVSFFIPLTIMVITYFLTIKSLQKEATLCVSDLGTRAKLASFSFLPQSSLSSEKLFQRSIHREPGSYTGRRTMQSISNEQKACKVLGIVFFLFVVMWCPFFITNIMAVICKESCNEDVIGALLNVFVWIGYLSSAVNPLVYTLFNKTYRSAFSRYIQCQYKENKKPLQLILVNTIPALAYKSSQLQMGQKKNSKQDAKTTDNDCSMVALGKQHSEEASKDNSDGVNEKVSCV

Consider `CCOC(=O)n1ccn(C)c1=S`, for which the Potency result in assay [1], in [2], in [3], in [4], in assay [5] and in [6] was “inactive” in each case. Also, the Potency result in assay [7], in [8], in assay [9], in assay [10], in [11] and in assay [12] was “inactive” throughout. The Potency entry in assay [13] is “inactive”.
Regarding `COC(=O)c1cc(Cl)ccc1OC`, the Potency result in assay [1], in assay [2], in assay [3], in assay [14], in [5] and in assay [6] was “inactive” in each case. The Potency result in assay [15], in assay [7], in [8], in assay [16], in assay [17] and in [18] was “inactive” throughout. Further, the Potency entry in assay [19], in assay [9], in [20], in [10], in [11] and in assay [12] was “inactive” throughout. Also, in assay [13], the Potency entry was “inactive”.
Turning to `CC(C)S`, the Potency result in [1], in assay [2], in [3], in assay [14], in [5] and in assay [6] was “inactive” each time. The Potency entry in [15], in [7], in [8], in [16], in assay [17] and in [18] was “inactive” in each case. The Potency entry in [19], in assay [9], in assay [20], in assay [10], in [12] and in assay [13] was “inactive” throughout.
Take `CCOC(=O)C(C)C(C)=O` (centres undefined): the Potency entry in assay [1], in assay [2], in [3], in assay [14], in assay [5] and in assay [6] was “inactive” in each case. The Potency result in assay [15], in assay [7], in assay [8], in assay [16], in assay [17] and in assay [18] was “inactive” each time. In addition, the Potency entry in [19], in assay [9], in assay [20], in [10], in assay [11] and in [12] was “inactive” each time. Further, in assay [13], the Potency entry is “inactive”.
In the case of `Nc1cc(S(=O)(=O)O)ccc1S(=O)(=O)O`, the Potency entry in assay [1], in assay [2], in assay [3], in [4], in assay [5] and in assay [6] was “inactive” each time. For the same compound, the Potency entry in [15], in [8], in assay [16], in assay [17], in assay [19] and in assay [9] was “inactive” each time. In addition, the Potency result in assay [20], in assay [10], in assay [12] and in assay [13] was “inactive” throughout.
Turning to `CCCCCOC(C)=O`, the Potency entry in assay [1], in [3], in assay [4], in [15], in assay [7] and in [8] was “inactive” each time. Also, the Potency result in [16], in assay [17], in [18], in [9], in [20] and in [10] was “inactive” throughout. The Potency entry in assay [11], in assay [12] and in [13] was “inactive” throughout. For the same compound, the Potency in [2] is 68.6 µM (active).
In the case of `Nc1cc(=O)[nH]c(N)n1`, the Potency result in [1], in [2], in assay [3], in assay [14], in [5] and in [6] was “inactive” in each case. In addition, the Potency result in assay [15], in assay [7], in assay [8], in [16], in assay [17] and in assay [18] was “inactive” in each case. Further, the Potency entry in [19], in [9], in [20], in [10], in [12] and in [13] was “inactive” each time.
